A short description of experiment [1]: NCI Yeast Anticancer Drug Screen. Data for the rad50 strain (AID 155).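 Note: 0% = growth of vehicle-only cultures of the same strain.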 To be noted: S. cerevisiae rad50 strain growth inhibition, hits give high values. The gist of the method:
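Relative growth inhibition (compound vs vehicle) was measured in yeast with a defined repair-gene alteration.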

A short description of experiment [2]: NCI Yeast Anticancer Drug Screen. Data for the mec2-1 strain (AID 157). The settings on record: S. cerevisiae mec2-1 strain, hits give high values. The gist of the method:
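Growth inhibition is read against vehicle-treated controls after compound exposure of the mec2-1 yeast strain, which is defective in DNA damage repair or cell cycle control.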

Experiment [3] can be described thus: NCI Yeast Anticancer Drug Screen. Data for the sgs1 mgt1 strain (AID 161).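 Note: 0% = growth of cultures given vehicle only.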 To be noted: S. cerevisiae sgs1 mgt1 strain, hits give high values. The procedure, abridged:
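Compounds are added to genetically altered yeast, and growth is compared with cultures given vehicle alone to give percent inhibition.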

Experiment [4] in a line: NCI Yeast Anticancer Drug Screen. Data for the cln2 rad14 strain (AID 165).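 Note: 0% = growth equal to vehicle treated cultures.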 The settings on record: S. cerevisiae cln2 rad14 strain, hits give high values. The gist of the method: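 Growth inhibition, relative to vehicle-treated controls, is the read-out. The test organism is a yeast strain with defined genetic alterations, cln2 rad14.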
Experiment [5] can be described thus: NCI Yeast Anticancer Drug Screen. Data for the bub3 strain (AID 167). To be noted: S. cerevisiae bub3 mutant strain, hits give high values. The procedure, abridged:
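Screening used yeast with an engineered genetic alteration affecting cell cycle control. Compound-exposed cultures were compared with vehicle cultures, and reduced growth was taken as inhibition.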

A short description of experiment [6]: NCI Yeast Anticancer Drug Screen. Data for the mlh1 rad18 strain (AID 175). To be noted: S. cerevisiae mlh1 rad18 strain growth inhibition, hits give high values. The gist of the method:
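Cells of a genetically altered yeast strain, deficient in DNA damage repair, were treated with compound. Their growth was then compared with that of vehicle-treated cultures to give inhibition.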

Where [7] appears, read: at 5.0 µM (retest, dose inferred, filed as 0.5).
Where [8] appears, read: at 50.0 µM (retest, dose inferred, filed as 5.0).

Structures are written as SMILES. This is part of a sample that, as a whole, favours compounds with a hit. Of some 79,000 tested, about 15% had one in any assay. A number with no mark means an inactive call. Activity calls are given as the source filed them. Cut-off read from the data, not from the text of the source: active = growth inhibition above about 70%; inactive = the rest.

As to `C1CC[N-]CC1.CC(=N\O)/C(C)=N/O.CC(=N\O)/C(C)=N/O.OC1[CH-]CCCC1.[Co+2]`, the growth inhibition in experiment [1] (setting [7]) was 22%; in experiment [1] (setting [8]), 20%; in experiment [1] (at 50.0 µM), 23.9%; in experiment [2] (setting [7]) it was 5%; in experiment [2] (setting [8]), 16%; in experiment [2] (at 50.0 µM) it was -1.95%. For the same molecule, the growth inhibition was 28% in experiment [3] (setting [7]); 25% in experiment [3] (setting [8]); 13.9% in experiment [3] (at 50.0 µM); 17% in experiment [4] (setting [7]); 28% in experiment [4] (setting [8]); 76% (active) in experiment [4] (at 50.0 µM). For the same molecule, the growth inhibition in experiment [5] (setting [7]) was 13%; in experiment [5] (setting [8]) it was 13%; in experiment [5] (at 50.0 µM) it was -5.4%; in experiment [6] (setting [7]) it was 17%; in experiment [6] (setting [8]), 35%; in experiment [6] (at 50.0 µM) it was 30.9%.
With `CCOC(=S)S`, the growth inhibition in experiment [1] (setting [7]) was 43%; in experiment [1] (setting [8]) it was 99% (active); in experiment [1] (at 50.0 µM), 98.9% (active); in experiment [2] (setting [7]), 17%; in experiment [2] (setting [8]), 100% (active); in experiment [2] (at 50.0 µM), 99.6% (active). Moreover, the growth inhibition in experiment [3] (setting [7]) is 4%; in experiment [3] (setting [8]), 99% (active); in experiment [3] (at 50.0 µM), 99.5% (active); in experiment [4] (setting [7]), 12%; in experiment [4] (setting [8]) it was 66%; in experiment [4] (at 50.0 µM), 95.8% (active). Moreover, the growth inhibition is 29% in experiment [5] (setting [7]); 99% (active) in experiment [5] (setting [8]); 99.2% (active) in experiment [5] (at 50.0 µM); 31% in experiment [6] (setting [7]); 99% (active) in experiment [6] (setting [8]); 99.2% (active) in experiment [6] (at 50.0 µM).
In the case of `O=C(N/N=C/c1cc(Cl)cc(Cl)c1[O-])c1ccccc1O.O=C(N/N=C/c1cc(Cl)cc(Cl)c1[O-])c1ccccc1O.[Mn+2]`, the growth inhibition in experiment [1] (setting [7]) is 57%; in experiment [1] (setting [8]), 90% (active); in experiment [1] (at 50.0 µM), 66.8%; in experiment [2] (setting [7]), 88% (active); in experiment [2] (setting [8]), 87% (active); in experiment [2] (at 50.0 µM), 91.3% (active). In addition, the growth inhibition was 68% in experiment [3] (setting [7]); 88% (active) in experiment [3] (setting [8]); 47.1% in experiment [3] (at 50.0 µM); 77% (active) in experiment [4] (setting [7]); 72% (active) in experiment [4] (setting [8]); 85% (active) in experiment [4] (at 50.0 µM). Besides, the growth inhibition was 89% (active) in experiment [5] (setting [7]); 80% (active) in experiment [5] (setting [8]); 90.8% (active) in experiment [5] (at 50.0 µM); 56% in experiment [6] (setting [7]); 87% (active) in experiment [6] (setting [8]); 68.2% in experiment [6] (at 50.0 µM).
Turning to `[Br][Cd][Br].c1ccc([PH+](c2ccccc2)c2ccccc2)cc1.c1ccc([PH+](c2ccccc2)c2ccccc2)cc1`, the growth inhibition in experiment [1] (setting [7]) is 29%; in experiment [1] (setting [8]), 95% (active); in experiment [1] (at 50.0 µM), 97.5% (active); in experiment [2] (setting [7]) it was 20%; in experiment [2] (setting [8]) it was 84% (active); in experiment [2] (at 50.0 µM) it was 89.5% (active). Besides, the growth inhibition in experiment [3] (setting [7]) is 18%; in experiment [3] (setting [8]) it was 55%; in experiment [3] (at 50.0 µM) it was 94.9% (active); in experiment [4] (setting [7]), 4%; in experiment [4] (setting [8]) it was 89% (active); in experiment [4] (at 50.0 µM) it was 92.4% (active). The growth inhibition was 21% in experiment [5] (setting [7]); 93% (active) in experiment [5] (setting [8]); 92.5% (active) in experiment [5] (at 50.0 µM); 18% in experiment [6] (setting [7]); 92% (active) in experiment [6] (setting [8]); 94.7% (active) in experiment [6] (at 50.0 µM).
On to `O=[N+]([O-])O.O=[N+]([O-])O.[NH-]C1CCCCC1[NH-].[Pt+2]` (configuration not stated), for which the growth inhibition in experiment [1] (setting [7]) was 33%; in experiment [1] (setting [8]) it was 96% (active); in experiment [1] (at 50.0 µM), 52.1%; in experiment [2] (setting [7]), 25%; in experiment [2] (setting [8]), 95% (active); in experiment [2] (at 50.0 µM) it was 90.7% (active). The growth inhibition in experiment [3] (setting [7]) was 57%; in experiment [3] (setting [8]) it was 100% (active); in experiment [3] (at 50.0 µM), 79.5% (active); in experiment [4] (setting [7]) it was 45%; in experiment [4] (setting [8]) it was 97% (active); in experiment [4] (at 50.0 µM), 86.4% (active). In addition, the growth inhibition in experiment [5] (setting [7]) is 56%; in experiment [5] (setting [8]), 100% (active); in experiment [5] (at 50.0 µM), 88.9% (active); in experiment [6] (setting [7]), 16%; in experiment [6] (setting [8]), 75% (active); in experiment [6] (at 50.0 µM), 92.3% (active).
As to `C=CCN1C(=O)NC(=O)/C(=C/c2c3ccccc3cc3ccccc23)C1=O`, the growth inhibition in experiment [1] (setting [7]) is 58%; in experiment [1] (setting [8]), 98% (active); in experiment [1] (at 50.0 µM), 69.2%; in experiment [2] (setting [7]), 85% (active); in experiment [2] (setting [8]) it was 98% (active); in experiment [2] (at 50.0 µM), 47.7%. Moreover, the growth inhibition in experiment [3] (setting [7]) is 66%; in experiment [3] (setting [8]), 99% (active); in experiment [3] (at 50.0 µM) it was 82.2% (active); in experiment [4] (setting [7]) it was 48%; in experiment [4] (setting [8]), 98% (active); in experiment [4] (at 50.0 µM), -22.6%. The growth inhibition in experiment [5] (setting [7]) was 83% (active); in experiment [5] (setting [8]), 96% (active); in experiment [5] (at 50.0 µM), 88% (active); in experiment [6] (setting [7]), 79% (active); in experiment [6] (setting [8]), 99% (active); in experiment [6] (at 50.0 µM), 85% (active).
Regarding `COc1ccc2c(c1O)-c1cccc3c1[C@@H](C2)N(CCCl)CC3`, the growth inhibition in experiment [1] (setting [7]) was 30%; in experiment [1] (setting [8]), 90% (active); in experiment [1] (at 50.0 µM), 67.6%; in experiment [2] (setting [7]), 15%; in experiment [2] (setting [8]), 99% (active); in experiment [2] (at 50.0 µM), 70.8% (active). Also, the growth inhibition in experiment [3] (setting [7]) was 28%; in experiment [3] (setting [8]) it was 95% (active); in experiment [3] (at 50.0 µM), 57.6%; in experiment [4] (setting [7]) it was 13%; in experiment [4] (setting [8]), 66%; in experiment [4] (at 50.0 µM) it was 35.4%. The growth inhibition in experiment [5] (setting [7]) was 19%; in experiment [5] (setting [8]), 98% (active); in experiment [5] (at 50.0 µM), 44.4%; in experiment [6] (setting [7]), 52%; in experiment [6] (setting [8]), 98% (active); in experiment [6] (at 50.0 µM) it was 86.6% (active).
For `CCOc1c(Br)cc(/C=C/[N+](=O)[O-])cc1OC`, the growth inhibition in experiment [1] (setting [7]) is 44%; in experiment [1] (setting [8]), 98% (active); in experiment [1] (at 50.0 µM), 69.8%; in experiment [2] (setting [7]), 61%; in experiment [2] (setting [8]) it was 98% (active); in experiment [2] (at 50.0 µM), 75.5% (active). The growth inhibition in experiment [3] (setting [7]) was 32%; in experiment [3] (setting [8]), 98% (active); in experiment [3] (at 50.0 µM), 84% (active); in experiment [4] (setting [7]), 45%; in experiment [4] (setting [8]) it was 92% (active); in experiment [4] (at 50.0 µM), 77% (active). Further, the growth inhibition was 61% in experiment [5] (setting [7]); 99% (active) in experiment [5] (setting [8]); 79% (active) in experiment [5] (at 50.0 µM); 58% in experiment [6] (setting [7]); 98% (active) in experiment [6] (setting [8]); 90.5% (active) in experiment [6] (at 50.0 µM).
Turning to `CC[n+]1c(/C=C/c2ccc(N(CCCl)CCCl)cc2)ccc2cc(I)ccc21`, the growth inhibition in experiment [1] (setting [7]) was 99% (active); in experiment [1] (setting [8]), 99% (active); in experiment [1] (at 50.0 µM), 91% (active); in experiment [2] (setting [7]), 99% (active); in experiment [2] (setting [8]) it was 99% (active); in experiment [2] (at 50.0 µM) it was 90.8% (active). For the same molecule, the growth inhibition in experiment [3] (setting [7]) is 99% (active); in experiment [3] (setting [8]) it was 99% (active); in experiment [3] (at 50.0 µM) it was 89.5% (active); in experiment [4] (setting [7]) it was 99% (active); in experiment [4] (setting [8]), 99% (active); in experiment [4] (at 50.0 µM), 88.9% (active). Besides, the growth inhibition in experiment [5] (setting [7]) was 99% (active); in experiment [5] (setting [8]) it was 99% (active); in experiment [5] (at 50.0 µM), 91.5% (active); in experiment [6] (setting [7]), 99% (active); in experiment [6] (setting [8]), 99% (active); in experiment [6] (at 50.0 µM), 88.7% (active).

(Values after PubChem BioAssay (NCI).)
